PfHsp90 set2 = reduces growth (ATP signal) of yeast expressing P. falciparum Hsp90. S. cerevisiae expressing PfHsp90, BacTiter-Glo ATP, 48 h; yeast lacking PDR1 and PDR3 efflux regulators. inhibition, % at 9.4 µM. actives 0.32% (n = 310,000). AID 504621;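 active = every replicate shows inhibition above about 80%, whatever the replicate mean, limit read from the data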;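 also: 0% = DMSO neutral controls and 100% = 20 µM radicicol positive controls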
NALP3 yeast inh = NALP3 inhibition in yeast; actives 0.39% (n = 330,000); inhibition, % at 10 µM; AID 2825; Yeast reconstituted NLRP3/ASC/caspase-1, beta-gal luminescence, 24 h;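 active = inhibition of 50% or more; inactive = inhibition below 50%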;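 also: plate controls were induced DMSO wells for no effect and uninduced yeast grown without galactose for full effect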
TIM10 inh = growth inhibitors of TIM10 yeast strain. actives 1.4% (n = 330,000). S. cerevisiae TIM10 strain growth, BacTiter-Glo luminescence, 24 h. inhibition, % at 10 µM. AID 463195;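 active = inhibition of 40% or more at the single tested concentration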;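 also: wild-type TIM10 isogenic control strain grown at permissive 25 °C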
tim23-1 inh = tim23-1 yeast growth inhibition; AID 463212; actives 1.3% (n = 330,000); S. cerevisiae tim23-1 growth, BacTiter-Glo luminescence, 24 h; inhibition, % at 20 µM;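 active = growth inhibition of the mutant yeast at or above 50%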;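 also: temperature-sensitive mutant grown at 25 °C; plate controls were DMSO-treated mutant yeast for no effect and medium wells lacking yeast for full effect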
tim10-1 inh = growth inhibitors of tim10-1 mutant yeast; S. cerevisiae tim10-1 ts strain growth, BacTiter-Glo, 24 h; inhibition, % at 20 µM; actives 2.2% (n = 330,000); AID 463190;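 active = inhibition of at least 40%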;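 also: mutant grown at 25 °C; 0% = DMSO wells with yeast and 100% = wells holding no yeast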
TIM10 conf = confirmation of TIM10 yeast growth inhibitors; shares compounds with TIM10 inh; S. cerevisiae tim10 strain growth, BacTiter-Glo luminescence, 24 h; inhibition, % at 10 µM; actives 63% (n = 4,600); AID 463215;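 active = inhibition of yeast growth at or above a set limit in either of two replicates at 10 µM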;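 also: this counterscreen used the strain with wild-type TIM10; 0% = yeast with DMSO and 100% = medium wells lacking yeast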
tim23-1 conf = confirmation of tim23-1 mutant yeast growth inhibitors; shares compounds with tim23-1 inh; S. cerevisiae tim23-1 growth, BacTiter-Glo luminescence, 24 h; inhibition, % at 20 µM; actives 83% (n = 4,400); AID 463218;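 active = inhibition above about 39% in either of two replicate wells at 20 µM, limit read from the data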;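 also: temperature-sensitive tim23-1 mutant grown at 25 °C; 0% = DMSO wells with yeast and 100% = medium wells without yeast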
Numbers without * were called inactive; ? = inconclusive; . = no result shown. Only some compounds are listed: those with a hit (about 3.7% of all), similar ones and a draw of the others.

SMILES | PfHsp90 set2 | NALP3 yeast inh | TIM10 inh | tim23-1 inh | tim10-1 inh | TIM10 conf | tim23-1 conf
CC1CCCC(C)N1NC(=S)Nc1ccc(OC(F)F)cc1 (stereo not drawn) | 32 | 10 | 17 | 35 | 23 | . | .
CC(C)C[C@H](NC(=O)N1c2ccccc2NC(=O)[C@@H]1C(C)C)C(=O)N1CCC[C@@H]1C(=O)O | 1 | 5 | 6 | 19 | 23 | . | .
CCCn1c(N)c(C(=O)CSc2nc3ncc(Cl)cc3[nH]2)c(=O)[nH]c1=O | 22 | 1 | 2 | 4 | -15 | . | .
Cc1ccccc1[C@@]1(C)ON(c2ccccc2C(F)(F)F)C1=O | 1 | 16 | 33 | 56* | 9 | . | 46*
Nc1ccccc1N=c1ssnc1Cl | 6 | . | . | . | . | . | .
CCOC(=O)c1ccc(NC(=O)Nc2ncccc2C)cc1 | -3 | 11 | -2 | -8 | -7 | . | .
O=C(NCC(c1cccs1)N1CCOCC1)c1cccc([N+](=O)[O-])c1 (stereo not drawn) | 1 | 9 | 8 | 6 | 8 | . | .
O=C1/C(=C/c2cccs2)Cc2ccccc21 | 9 | 0 | 48* | 51* | 20 | -48 | 70*
Cc1[nH]c(-c2ccc(F)cc2)cc1C(=O)N1CCN(c2ccc(Cl)cc2)CC1 | -53 | 21 | 49* | 73* | 36 | 42* | 54*
O=C1c2ccccc2C(=O)c2c1ncn2-c1ccccc1 | -43 | 24 | 46* | 50 | 39 | 4 | 45*
CN1CCN(C(=O)CCN2C(=O)/C(=C\c3ccc(Cl)cc3)SC2=S)CC1 | -24 | 15 | 18 | 31 | 34 | . | .
CN(C)CCCNC(=O)c1ccc(-c2cc(O)c3ncccc3c2)cc1 | 0 | 26 | -26 | 7 | 4 | . | .
CC(=O)c1ccc(NC(=O)COC(=O)CC2CC3CCC2C3)cc1 (stereo not drawn) | -15 | -9 | 10 | 39 | -2 | . | .
Cc1ccc(C(=O)NC2CCCCNC2=O)cc1 (stereo not drawn) | 11 | 15 | 6 | -5 | -8 | . | .
NC(=O)c1oc2ccccc2c1NC(=O)c1ccc([N+](=O)[O-])o1 | -13 | 5 | 57* | 66* | 29 | 66* | 59*
CC1=CC(C)(C)N(C(=O)c2ccc(F)cc2)c2cc3c(cc21)OCO3 | -1 | 14 | 39 | 54* | 35 | . | 44*
CCOc1nc(-c2ccncc2)nc2ccccc12 | -40 | 42 | 58* | 57* | 29 | 44* | 54*
Cc1cc2n(n1)C(c1ccc(N(C)C)cc1)Nc1ccccc1-2 (stereo not drawn) | . | 14 | 40* | 55* | 34 | 34* | 64*
CC(=O)Nc1ccc(S(=O)(=O)N[C@@H](C)C(=O)N2CCN(C/C=C/c3ccccc3)CC2)cc1 | -8 | 5 | 1 | 11 | 12 | . | .
CCOC(=O)CSc1ccc2ccccc2n1 | 16 | -1 | 10 | 9 | 5 | . | .
Cc1nc2ccccc2n1C(=O)c1ccccc1[N+](=O)[O-] | -14 | 3 | 50* | 50 | 34 | 47* | 40*
COc1ccccc1NC(=S)NCCSc1ccc(Cl)cc1 | -1 | 7 | 40 | 54* | 33 | . | 50*
Cc1c(C(=O)Nc2nc3ccccc3[nH]2)oc2ccc(Br)cc12 | -34 | -11 | 8 | 13 | 8 | . | .
O=C(Cn1c(-c2ccccc2)c[n+]2ccsc12)c1ccc(Br)cc1 | 11 | 12 | 3 | -17 | 13 | . | .
CCOC(=O)N1CCN(C(=O)c2cccc(-n3c(=S)[nH]c4cc(Cl)ccc4c3=O)c2)CC1 | 14 | 22 | 24 | 22 | 19 | . | .
SMILES | PfHsp90 set2 | NALP3 yeast inh | TIM10 inh | tim23-1 inh | tim10-1 inh | TIM10 conf | tim23-1 conf
O=C(Nc1ccc(N2CCCC2)c(Cl)c1)c1cccs1 | -10 | 35 | 45* | 50* | 28 | 34* | 55*
CCCCCCn1ccc(=N)cc1 | 11 | 23 | -3 | 1 | 3 | . | .
COc1ccc(C(=O)NCCc2nnc(SCC(=O)Nc3ccccc3)n2C)cc1 | -13 | 21 | 2 | -5 | -14 | . | .
CCN(CC)C(=O)c1sc2nc(-c3cccs3)cc(-c3cccs3)c2c1N | 0 | 21 | 43* | 53* | 35 | 35* | 43*
Fc1ccccc1-c1nc(-c2ccc(Br)o2)no1 | 0 | 28 | -12 | 4 | 22 | . | .
CCCN1Cc2cccc(C(=O)Nc3ccc4c(c3)OCO4)c2C1=O | -2 | 13 | 11 | -13 | 28 | . | .
CCc1ccc(NC(=O)Nc2ccsc2C(=O)OC)cc1 | 14 | 27 | 12 | 56* | 31 | . | 57*
N#C/C(=C\c1ccccc1)C(=O)Nc1cccnc1 | -15 | -2 | 14 | 50* | 21 | . | 50*
O=C1NC(=Nc2ccccc2Cl)S/C1=C\c1cccc([N+](=O)[O-])c1 | ? | 18 | 36 | 55* | 17 | . | 63*
Cc1ccc(S(=O)(=O)NCCS(=O)(=O)N2CCN(c3ccccc3)CC2)cc1 | -12 | 6 | 18 | 18 | 12 | . | .
O=C(Nc1ccc2nn(-c3ccccc3)nc2c1)c1cccs1 | -11 | 6 | 53* | 54* | 30 | 54* | 65*
CN1Cc2c(N3CCOCC3)nc3sc(C#N)c(N)c3c2CC1(C)C | 1 | 6 | -8 | -12 | -19 | . | .
COc1ccc(Nc2nc(N)nc(CSC(=S)N3CCCCC3C)n2)cc1 (stereo not drawn) | -11 | 13 | 40 | 53* | 29 | 24 | 45*
O=[N+]([O-])c1cc(C(F)(F)F)ccc1NCCNC(=S)Nc1ccc(Cl)cc1 | -23 | 38 | 56* | 81* | -32 | 50* | -15
Cc1ccc(Nc2nnc(SCC(=O)NC(Cc3c[nH]c4ccccc34)C(=O)O)s2)cc1 (stereo not drawn) | -27 | -1 | -1 | 5 | 11 | . | .
Oc1c(Br)cc(Br)cc1/C=N/NC(=S)N[C@H]1CC2C=CC1C2 (stereo partly drawn) | -32 | 13 | 46* | 57* | 30 | 48* | 68*
Cc1ccc(C(=O)O/N=C(\N)Cc2ccc([N+](=O)[O-])cc2)c(Cl)c1 | 0 | 21 | 89* | 88* | -2 | 96* | 65*
CC1(C)CC(=O)c2cnc(N3CCN(c4ccccc4)CC3)nc2C1 | -15 | -9 | 10 | 31 | 28 | . | .
O=C(NC(=S)NCc1ccccc1Cl)c1cccs1 | 2 | 16 | 46* | 67* | 16 | 51* | 52*
O=S(=O)(c1ccc2ccccc2c1)N1CCN(c2ccc(O)cc2)CC1 | -15 | -11 | 44* | 58* | 31 | 44* | 48*
CC1CCCCN1S(=O)(=O)c1ccc(C(=O)N(CCCN(C)C)c2nc3ccc(Br)cc3s2)cc1 (stereo not drawn) | -1 | 10 | 40 | 11 | 16 | 23 | .

Assay outcomes (PubChem BioAssay)
